# A selection: hits, their analogues and other compounds. The true share with any hit is near 13%.
# Sfp PPTase inh – qHTS Assay for Inhibitors of Bacillus subtilis Sfp phosphopantetheinyl transferase (PPTase). Biochemical Sfp PPTase activity, qHTS. Potency, µM, for the others: largest response in the series, negative = inhibition, hits mostly inhibitors. actives 3.5% (n = 310,000);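 further: the enzyme is Sfp with the accession as filed and its product quenches rhodamine fluorescence; potency means the concentration at half of the fitted maximal effect; 0% = enzyme reaction without inhibitor and -100% = no enzyme wells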
#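 Sfp 15 nM + cpd, 15 min RT; start w/ rhodamine-CoA 5 uM, BHQ-2-YbbR 12.5 uM (final); 50 mM Hepes pH 7.6, 10 mM MgCl2, 0.01% NP-40, 0.01% BSA; read 525/598 nm at 0 and 30 min.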
# G9a block – qHTS Assay for Inhibitors of Histone Lysine Methyltransferase G9a; Histone-lysine N-methyltransferase EHMT2 (Homo sapiens), Q96KQ7; G9a H3K9 monomethylation, AlphaScreen, 2 h; Potency, µM (highest dose often 102 µM), without a hit: at the top dose activity, negative = inhibition, usual class: inhibitors; actives 8.8% (n = 350,000); further: potency means the concentration at half of the fitted maximal effect; on the % scale 0 is the no-effect control and ±100 the full control effect; nearly all actives have a fitted effect of over 75% in size
# Target sequence (Q96KQ7 913-1193 limits assumed): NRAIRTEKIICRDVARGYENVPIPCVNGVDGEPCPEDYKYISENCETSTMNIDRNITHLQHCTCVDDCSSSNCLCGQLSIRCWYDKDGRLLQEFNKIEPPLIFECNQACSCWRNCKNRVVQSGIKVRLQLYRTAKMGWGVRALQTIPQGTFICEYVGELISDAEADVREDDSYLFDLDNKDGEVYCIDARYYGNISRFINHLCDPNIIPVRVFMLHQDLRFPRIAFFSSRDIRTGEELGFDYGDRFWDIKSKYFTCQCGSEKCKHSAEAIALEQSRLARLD
#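 G9a (20 nM) preincubated 15 min RT with compounds, then 500 nM biotinylated H3K9 peptide and 20 uM SAM added; 2 h RT reaction. Monomethyl-H3K9 product detected by AlphaScreen with anti-H3K9me1 antibody, streptavidin donor and anti-rabbit IgG acceptor beads.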
# ALDH1A1 block – qHTS Assay for Inhibitors of Aldehyde Dehydrogenase 1 (ALDH1A1). AID 1030, 2008. Aldehyde dehydrogenase 1A1 (Homo sapiens), P00352. actives 7.3% (n = 220,000). Purified ALDH1A1, NADH fluorescence, propionaldehyde substrate. Potency, µM (doses to about 75.3 µM), without a hit: at the top dose activity, negative = inhibition, usual class: inhibitors; active means well fitted inhibition curve with a large enough effect, not every such curve was filed as active; inconclusive means small, poorly fitted or top-dose-only effect, or another doubt; inactive means no such curve, though single readings can be large or run the other way;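 further: potency means the concentration at half of the fitted maximal effect; plate controls were no enzyme wells and a reference inhibitor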
# Target sequence (P00352 whole entry, looked up): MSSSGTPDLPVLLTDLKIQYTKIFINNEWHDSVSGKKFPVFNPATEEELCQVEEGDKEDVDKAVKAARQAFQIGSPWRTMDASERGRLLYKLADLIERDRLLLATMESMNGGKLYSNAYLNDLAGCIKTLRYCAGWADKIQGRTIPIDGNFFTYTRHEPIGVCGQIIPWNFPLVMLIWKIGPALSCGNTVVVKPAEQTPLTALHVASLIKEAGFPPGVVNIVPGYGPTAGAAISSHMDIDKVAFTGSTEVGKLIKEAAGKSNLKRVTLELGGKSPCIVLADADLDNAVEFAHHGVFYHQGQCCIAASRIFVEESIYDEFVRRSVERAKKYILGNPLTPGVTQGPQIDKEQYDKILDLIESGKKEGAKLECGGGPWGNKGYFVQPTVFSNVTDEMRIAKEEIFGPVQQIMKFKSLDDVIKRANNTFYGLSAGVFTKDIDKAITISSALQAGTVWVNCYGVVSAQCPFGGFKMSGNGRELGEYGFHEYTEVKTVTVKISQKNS
# miR-21 reporter – qHTS Assay for Modulators of miRNAs and/orActivators of miR-21; HeLa miR-21 FLuc reporter, luciferase, 48 h; Potency, µM (top dose mostly 38.3 µM), inactives show at the highest dose activity change, positive = activation, usual class: activators; 340,000 tested, under 10 active;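 further: % of control where 0% means no effect; miR-21 action dims this reporter so a rising signal means less miR-21 action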
#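 HeLa miR-21-FLuc reporter line, endogenous miR-21; 2000 cells/well in DMEM/10% FBS; compound titration up to ~40uM final, 48 h, 37 degree Celsius; luciferase detection reagent, 15 min lysis, CCD luminescence.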
# KDM4E inh – qHTS Assay for Inhibitors of Human Jumonji Domain Containing 2E (JMJD2E). Lysine-specific demethylase 4E (Homo sapiens), B2RXH2. JMJD2E catalytic domain, FDH-coupled NADH fluorescence (FDH is formaldehyde dehydrogenase). Potency, µM (series often up to 57.1 µM), inactives show at the top dose activity change, negative = inhibition, most hits filed as inhibitors. actives 1.6% (n = 230,000). AID 2147, 2009; active means well fitted inhibition curve with a large enough effect, not every such curve was filed as active; inconclusive means small, poorly fitted or top-dose-only effect, or another doubt; inactive means no such curve, though single readings can be large or run the other way;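 further: potency means the concentration at half of the fitted maximal effect; 0% = wells with enzyme and -100% = buffer wells without enzyme; nearly all actives have a fitted effect of over 50% in size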
# Lamin A splicing – qHTS Assay for Modulators of Lamin A Splicing | AID 1487, 2009 | actives 0.01% (n = 200,000) | Potency, µM (highest dose often 46.1 µM), without a hit: at the top dose ratio change, negative = inhibition, hits mostly inhibitors | HeLa LMNA splicing GFP/RFP minigene ratio, 48 h; active means well fitted inhibition curve with a large enough effect in the signal ratio, with a control signal flat, not every such curve was filed as active; inconclusive means small, poorly fitted or top-dose-only effect, or effect the other way, or a change in a side signal; the % refers to the signal ratio; further: potency means the concentration at half of the fitted maximal effect; on the % scale 0 is the no-effect control and ±100 the full control effect
#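 S3 HeLa stable clones carrying a lamin A-EGFP splicing minigene plus DsRed2 were seeded at 600 cells/well in Opti-MEM with 2% FBS, pin-dosed and incubated 48 h at 37°C. Acumen cytometry (488 nm) gave the GFP/RFP total-intensity ratio.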
# An asterisk follows results filed as active; ? = inconclusive; . = no result shown; ! = not confirmed by another sample; [ ] = remark or other dose. Unless noted, the call rests on the fitted dose curve; in most records, active means well fitted curve in the direction sought with a large enough effect; inconclusive means small, poorly fitted or top-dose-only effect, or another doubt; inactive means no such curve, though single readings can be large; an effect the other way counts as inactive or inconclusive.
SMILES,Sfp PPTase inh,G9a block,ALDH1A1 block,miR-21 reporter,KDM4E inh,Lamin A splicing
O=C(NCc1ccccc1Cl)c1cc(C(=O)C2CC2)c[nH]1,4%,.,.,-1%,.,.
Cc1ccc(C2(C)NC(=O)N(CC(=O)Nc3ccc(Cl)c(S(=O)(=O)N4CCCCC4)c3)C2=O)cc1 (stereo not drawn),.,40µM*,.,.,.,.
CSc1nnc2c3cc(C)ccc3n(Cc3ccccc3)c2n1,56µM*,?,14µM*,-2%,-3%,7%
C(=C\c1nc2ccccc2[nH]1)/c1ccccc1,-21%,125%[59 µM],?,20%,?,1%
COC(=O)N1CCC2(CC1)CN(c1cccc(-c3ccccc3)c1)C2,79µM*,2%[12.7 µM],?,.,.,.
CSC1=NC(C)(C)C=C(/C=C/c2ccc(Cl)cc2Cl)N1,-18%,50µM*,-13%,-1%,-7%,?
COCCCn1c(-c2ccco2)nc2ccccc2c1=O,17%,-1%[59 µM],22µM*,-8%,-4%,1%
CCOc1ccc(C(=O)Cn2c(=O)n3nc(CCn4nc(C)cc4C)nc3c3cc(OC)c(OC)cc32)cc1,.,17%[59 µM],.,3%,.,?
Cc1sc2c(c1C)c(=O)n(-c1ccccc1)c(=O)n2CC(=O)c1ccc(Cl)cc1,.,-36%[59 µM],.,4%,.,.
Cc1cccn2c(=O)c3cc(C#N)c(=O)n(-c4nnc(SCc5ccccc5F)s4)c3nc12,.,31%[59 µM],.,-2%,.,.
Cc1cc2c(cc1S(=O)(=O)N1CCN(c3ccc(Cl)cc3)CC1)OCCN2C,21%,28µM*,.,-4%,.,.
CCc1ccc2c(CN3CCc4ccccc43)cc(=O)oc2c1,-5%,35µM*,?,-28%,-13%,-3%
CN1CCc2c(sc(NC(=O)c3ccc([N+](=O)[O-])o3)c2C(N)=O)C1,-30%,35µM*,.,-7%,.,.
CCC(C)c1ccc(O)c(NC(=S)NC(=O)c2cccnc2)c1 (stereo not drawn),1%,3%[0.501 µM],32µM*,-6%,-4%,0%[46 µM]
Cc1ccc(CO)cc1Nc1ncnc2onc(-c3ccc(F)cc3)c12,.,6%[59 µM],.,-2%,.,.
CC(=O)Nc1ccccc1-c1nc2ccc(C(=O)N3CCN(c4ccccc4)CC3)cc2[nH]c1=O,-6%,45µM*,28µM*,-9%,3%,-5%
CC(C)OC(=O)c1ccc(NC(=O)c2cncc(Br)c2)cc1,11%,11%[59 µM],18µM*,13%,?,16%[46 µM]
CCc1cccc(C)c1NC(=O)c1cc(S(=O)(=O)N2CCN(c3ccccc3)CC2)ccc1F,.,10%[59 µM],.,1%,.,16%[46 µM]
S=c1nc(-c2cc(Cl)ccc2Cl)[nH][nH]1,50µM*,1.6µM*,6.3µM*,2%,-18%,-6%[46 µM]
O=c1c(-c2ccc(F)cc2)nc2cnc(N3CCOCC3)nc2n1CCc1ccccc1,1%,8%[0.501 µM],?,.,.,11%
CN(C)c1ccc(C2(O)C(=O)c3ccccc3C2=O)cc1,1%,-14%,-5%,-8%,11%,-1%
CCOc1cccc(CC(=O)N2CCc3c([nH]c4ccccc34)C2c2ccc(C)cc2)c1OCC (stereo not drawn),.,?,.,18%,.,-13%[46 µM]
OCCNc1nc(-c2cccnc2)nc2ccccc12,15%,7%,25µM*,5%,-6%,?
Cc1c(CN2CCCCC2)c(O)n(CCCO)c(=O)c1C#N,11%,45µM*,-7%,0%,?,0%
OCCN1CCN(c2nc(NCc3ccco3)c3ccccc3n2)CC1,2%,-8%[59 µM],?,-10%,?,-12%
SMILES,Sfp PPTase inh,G9a block,ALDH1A1 block,miR-21 reporter,KDM4E inh,Lamin A splicing
COc1cc(NC(=S)NCCCN2CCOCC2)c(OC)cc1NC(=O)c1ccco1,8%,-13%,.,0%,.,.
CON/C=N/C(=S)Nc1ncc(C(F)(F)F)cc1Cl,11µM*,-8%,?,-3%,1%,.
O=C(COc1ccc(S(=O)(=O)NCc2ccccc2)cc1Cl)NCc1ccncc1,-10%,?,.,10%,.,.
O=S1(=O)CC/C(=N\Nc2ccccc2)c2ccsc21,-14%,?,25µM*,-23%,-12%,?
COc1ccccc1S(=O)(=O)Cc1ccc(C(=O)N2CCN(c3ccccn3)CC2)o1,79µM*,-3%[59 µM],-9%,8%,3%,-19%
COc1ccccc1CNS(=O)(=O)c1ccc(F)c(C(=O)Nc2cc(Cl)ccc2OC)c1,.,4%[59 µM],.,-2%,.,-21%[46 µM]
COc1ccc(N2CCN(C(=O)CCC(=O)c3cc(C)sc3C)CC2)cc1,6%,50µM*,-12%,6%,-29%,.
CCn1c(SCC(=O)Nc2sc3c(c2C#N)CCC(C(C)(C)C)C3)nnc1-c1ccco1 (stereo not drawn),?,-33%,40µM*,0%,14%,?
C[C@@H](c1ccccc1)N1C(=O)[C@H]2[C@H]3[C@H](O)[C@H](O)C/C(=N/OCc4ccccc4)[C@H]3CC[C@@H]2C1=O,23%,.,1%[13.5 µM],.,.,.
COc1ccc(NC2CCCN(C(=O)COc3ccc(C)cc3)C2)cc1 (stereo not drawn),6%,16µM*,.,0%,.,.
C=C[C@@](C)(O)CC[C@@H]1[C@@]2(C)CCCC(C)(C)[C@@H]2CC[C@@]1(C)O,0%,?,40µM*!,0%,-9%,.
NC(C(=O)O)c1ccc(P(=O)(O)O)cc1 (stereo not drawn),56µM*,21%[59 µM],5%,.,.,.
CS(=O)(=O)Nc1cccc(-c2nc(NCc3ccccc3)c3ccccc3n2)c1,6%,3%[0.501 µM],25µM*,.,.,?
O=C(c1cc2n(n1)C(C(F)(F)F)CC(c1ccco1)N2)N1CCc2ccccc2C1 (stereo not drawn),13%,?,?,-4%,0%,-9%
O=[N+]([O-])c1cc(-c2n(-c3ccccn3)c3ccccc3[n+]2-c2ccccn2)ccc1Cl,11%,50µM*,?,15%,6%,-23%[46 µM]
O=CC1=C(N2CCOCC2)/C(=C/c2ccc(Cl)cc2)CC1,-13%,?,11µM*,2%,?,.
CC(=O)c1ccc(NC(=O)c2cccc(NC(=O)N3CCSc4ncccc43)c2)cc1,.,?,.,17%,.,.
CCc1ccccc1NC(=O)CN(C)Cc1nc(N)nc(Nc2ccccc2C)n1,5%,-32%,?,-9%,-4%,3%
COc1ccc2[nH]c(=O)c(CN(CC3CCCO3)C(=S)Nc3cccc(C)c3)cc2c1 (stereo not drawn),56µM*,.,?,1%,?,.
c1ccc(OCc2nnc3sc(C4COc5ccccc5O4)nn23)cc1 (stereo not drawn),25µM*,7.9µM*,10µM*,-12%,3%,-1%
C/C=C(\C)CN1CCC(Oc2ccc(C(=O)NCc3ccccn3)cc2)CC1,5%,10%,.,-5%,.,.

# High-throughput results (PubChem BioAssay)
